# Compounds without any hit were thinned out: in the full panel of roughly 79,000, 15% have a hit. Values without a mark were called inactive. Calls of active or inactive are those of the source. Rule as the data show it: active = growth inhibition above about 70%; inactive = the rest.
# Key:
# [1] = NCI Yeast Anticancer Drug Screen. Data for the rad50 strain (AID 155);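 also: 0% = growth of vehicle-only cultures of the same strain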; conditions: S. cerevisiae rad50 strain growth inhibition; at 50.0 µM; active compounds read high
# In short: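 Relative growth inhibition (compound vs vehicle) was measured in yeast with a defined repair-gene alteration.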
# [2] = NCI Yeast Anticancer Drug Screen. Data for the mec2-1 strain (AID 157); conditions: S. cerevisiae mec2-1 strain, at 50.0 µM, active compounds read high
# In short: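 Vehicle-treated cultures served as reference for growth inhibition of compound-exposed mec2-1 yeast.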
# [3] = NCI Yeast Anticancer Drug Screen. Data for the sgs1 mgt1 strain (AID 161);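 also: 0% = growth of cultures given vehicle only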; conditions: S. cerevisiae sgs1 mgt1 strain, at 50.0 µM, active compounds read high
# In short: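 Read-out: growth inhibition vs vehicle controls. Cells: mutant yeast strain deficient in DNA damage repair.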
# [4] = NCI Yeast Anticancer Drug Screen. Data for the cln2 rad14 strain (AID 165);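 also: 0% = growth equal to vehicle treated cultures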; conditions: S. cerevisiae cln2 rad14 strain, at 50.0 µM, active compounds read high
# In short: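 Each compound was tested on cln2 rad14 yeast. Inhibition of growth was calculated against vehicle-exposed controls.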
# [5] = NCI Yeast Anticancer Drug Screen. Data for the bub3 strain (AID 167); conditions: S. cerevisiae bub3 mutant strain, at 50.0 µM, active compounds read high
# In short: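 Screening used yeast with an engineered genetic alteration affecting cell cycle control. Compound-exposed cultures were compared with vehicle cultures, and reduced growth was taken as inhibition.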
# [6] = NCI Yeast Anticancer Drug Screen. Data for the mlh1 rad18 strain (AID 175); conditions: S. cerevisiae mlh1 rad18 strain growth inhibition; at 50.0 µM; active compounds read high
# In short: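 Vehicle-treated cultures served as the reference for growth inhibition in a yeast strain carrying DNA damage repair alterations exposed to each compound.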
SMILES,growth inhibition [1],growth inhibition [2],growth inhibition [3],growth inhibition [4] [%],growth inhibition [5],growth inhibition [6]
NC(=O)CCC(N)C(=O)O.[Cl-].[Cl-].[Cl-].[Cl-].[Pt+2] (configuration not stated),-1.4%,-3.35%,-9.1%,23.9,8.1%,13%
CCCCOP(=O)(/C=C/c1cccs1)OCCCC,81.2% (active),37%,79% (active),7.95,61.5%,37.1%
N#CC(N)c1ccccc1 (configuration not stated),13.7%,-14.9%,17.4%,1.45,14.1%,12.6%
C1CCN2COCC2C1 (configuration not stated),-16.2%,-16.9%,-38.5%,0.7,-17.2%,22.4%
CCOC(CCCN1CCC2(CC1)C(=O)N(C)CN2c1ccccc1)(OCC)c1ccc(F)cc1,8.45%,20.8%,16.4%,2.3,30.2%,25.2%
CCOc1ccc2ccccc2c1OP(=O)(OCC)OCC,23.9%,22%,38.9%,29.6,40.4%,25.6%
COc1ccc(OP2OCC(C)O2)cc1 (configuration not stated),-1.1%,-46.8%,-10.4%,-30,-2.6%,2.5%
c1ccc(CC[N+]23CC[N+](CCc4ccccc4)(CC2)C3)cc1,27.9%,3.2%,1.4%,-25.6,4.5%,16%
CC(=O)[CH-]C(C)=O.CC(=O)[CH-]C(C)=O.CC(=O)[CH-]C(C)=O.[Cl-].[Hf+4],3.85%,-1.25%,-16.6%,21.4,-9.75%,-6.35%
[CH3][Sn]([CH3])([O]S(=O)c1ccc(Cl)cc1)[O]S(=O)c1ccc(Cl)cc1 (configuration not stated),15.7%,-9.3%,-19.8%,14.7,-4.7%,-11.1%
O=P1(N(CCCl)CCCl)NCCCO1 (configuration not stated),-8.1%,-32.2%,-6.1%,4.8,-15.2%,-7.05%
N.N.N.N.N.NC(=O)c1nn[n-]n1.[Cl-].[Co+3],-27.2%,-3%,-9.45%,0,-27.3%,-17.1%
C#CCOCC(O)C[As](=O)(O)c1cccc(Cl)c1 (configuration not stated),5.85%,16.5%,7.9%,-5.3,10.7%,-8.75%
C=C(C)C1(CCC)C(=O)NC(=S)NC1=O,23.4%,19.7%,17.6%,25.6,4.35%,22.4%
CNC(=O)Oc1cc(C)cc(C(C)C)c1,14.3%,0.05%,1.6%,9.15,1.3%,6%
CN(C)CC#CCN(C)C,28.1%,5%,-1%,-10.8,0.45%,7.2%
O=CNC(CSC(c1ccccc1)c1ccccc1)C(=O)O (configuration not stated),0.25%,-5.55%,-10.9%,-26.4,20.2%,4.4%
Cc1ccc(S(=O)(=O)Nc2cc(C)cc(CCN)c2C)cc1,17.1%,-11.6%,-14.6%,4.75,5.5%,-10.1%
CC(=O)Cc1ccc(C)cc1,-40.4%,-41.8%,-29.5%,7.3,-44.5%,-20.3%
c1ccc(NNc2ccccc2)cc1,8.5%,1.7%,0.95%,-14.1,-6.15%,-5.65%
O=[N+]([O-])c1ccc(N2CC2)c([N+](=O)[O-])c1,1.85%,-1.95%,10.5%,20,-0.95%,5.45%

SMILES,growth inhibition [1],growth inhibition [2],growth inhibition [3],growth inhibition [4] [%],growth inhibition [5],growth inhibition [6]
COc1ccc(C=C(C#N)C#N)cc1OC,-2.8%,-8.15%,-1.95%,-24.2,-1.3%,-0.25%
CC1(c2ccccc2)CC12C(=O)NC(=O)NC2=O (configuration not stated),-69.1%,-22.6%,-18.9%,-8.75,-27.7%,-20.9%
O=C(CCC1CCCCN1)Nc1ccc2c(c1)C(=O)c1ccc(NC(=O)CCN3CCCCC3)cc1C2=O (configuration not stated),6.2%,9.2%,-1.9%,9.3,-12.6%,6.8%
CCC(OC(=O)C1C(C=C(C)C)C1(C)C)c1cc2c(cc1Cl)OCO2 (configuration not stated),-8.05%,-19.1%,-7.3%,-13.3,-10.7%,-20.8%
COC1C(OC(=O)c2ccc(C)[nH]2)C(O)C(Oc2ccc3c(O)c(NC(=O)c4ccc(O)c(CC=C(C)C)c4)c(=O)oc3c2Cl)OC1(C)C (configuration not stated),44.2%,25.9%,23.8%,50.6,35.9%,33%
CN(C)C(=O)NC(O)C(Cl)(Cl)Cl (configuration not stated),-20.4%,-8.35%,-5.45%,-21.1,-4.25%,19.1%
Cc1ccc(N[N+](=O)[O-])nc1,-7.25%,8.55%,-1.15%,-10.2,-3.15%,14%
NC(=O)CCC(NC(=O)Cc1ccccc1)C(=O)O (configuration not stated) (tested in a mixture with another compound),-4.45%,-14.1%,0.25%,-29.9,-9.65%,8.95%
CNC(=O)Oc1cccc(N)c1,5.35%,-1.1%,5.85%,7.3,-22.1%,-0.05%
COc1ccc([N+](=O)[O-])cc1,23.6%,-5.8%,12.6%,20.9,1.1%,-20.9%
CCCCC(=O)c1cc(OC)cc(OC)c1,8.35%,-12.3%,-34.1%,-54,22.4%,-10.7%
COP(=O)(OC)C(C)(C)NC(=O)NC(F)(F)F,-1.9%,-14.9%,-24.6%,28.9,11.1%,-4.25%
CCOC(=O)C(C)(Br)CC (configuration not stated),-19.4%,-3.25%,-17.4%,-81.4,-22.1%,-7.8%
CCCCS(=O)CCC(N)P(=O)(O)O (configuration not stated),-50.6%,-54%,-52.8%,-9.9,1%,-38.2%
C/C(CC(C)(C)N1CC1)=N\N,-19.7%,-12.8%,-7.75%,-20.1,-7.95%,-8.95%
C[N+]1(C)CCCC1c1cccnc1 (configuration not stated),42.8%,7.35%,-2.45%,-15.2,14.4%,29.9%
COc1cc(OC)c(SC)cc1CC(C)N (configuration not stated),-19.2%,-0.95%,-3.2%,-16.1,21.3%,-3.05%
O=P(O)(Nc1ccccc1)Nc1ccccc1,21.7%,33.4%,21%,-15.1,25.3%,15.3%
O=[N+]([O-])C1CCC(O)C([N+](=O)[O-])C1 (configuration not stated) (tested in a mixture with another compound),71.8% (active),37.7%,93.7% (active),69.3,13.6%,86.8% (active)
COC(=O)c1cncn1C(C)c1cccc2ccccc12 (configuration not stated),90.7% (active),91% (active),79.2% (active),59,88.2% (active),89.3% (active)
NS(=O)(=O)c1cccc([As](=O)(O)O)c1,-11.1%,10.4%,-12.9%,-3.55,-13.9%,-3.6%

# From PubChem BioAssay (NCI)
